Data from the supplement of paper PMC6555819.

What was measured:
Experiment in all cases: PBM binding z-score (relative to random genomic background probes); higher = stronger binding; sequences stand for … in GC…GCGATTGACAGCGTAGAATGAAGG
[1] = test system: RARb homodimer (NR concentration 270 nM)
Summary of the method: (§1)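 Binding buffer was PBS pH 7.4 with 2% milk, 0.02% Triton X-100, 1 mM DTT, 0.2 mg/mL BSA and 0.4 mg/ml salmon testes DNA. In it, ligand-free nuclear receptor dimers were incubated 1 h on custom Agilent 4×180K protein-binding microarrays carrying double-stranded probes. Antibodies against each partner (one per run) detected binding, and z-scores were calculated against random background probes after regression normalization of scanned fluorescence.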

[2] = test system: RARg:RXRa (NR concentration 270 nM, RXRa partner concentration 90 nM)
Summary of the method: as §1

[3] = test system: RARg homodimer (NR concentration 270 nM)
Summary of the method: as §1

[4] = test system: RXRa DBDmut IVT, anti-RXR (DBD mutation: RXRa K156A/R161A, NR concentration 90 nM)
Summary of the method: as §1

[5] = test system: RXRa homodimer (NR concentration 180 nM)
Summary of the method: as §1

[6] = test system: THRa:RXRa (NR concentration 90 nM, RXRa partner concentration 90 nM)
Summary of the method: as §1

[7] = test system: THRa homodimer (NR concentration 90 nM)
Summary of the method: as §1

[8] = test system: VDR homodimer (NR concentration 270 nM)
Summary of the method: as §1

Sequence | PBM binding z-score [1] | PBM binding z-score [2] | PBM binding z-score [3] | PBM binding z-score [4] | PBM binding z-score [5] | PBM binding z-score [6] | PBM binding z-score [7] | PBM binding z-score [8]
ATAAGTAGGTTAAGGGTCATTCAGGTTGGTTCGC | 4.19 | 4.8 | 3.75 | 2.28 | 6.11 | 3.65 | 2.27 | 4.94
CGTCCAAGGTCAGCAGGTCAGTGGAAGCGACGTG | 5.03 | 6.2 | 6.72 | 2.48 | 4.81 | 3.96 | 2.37 | 1.6
GCAAGTTGGTCAGTAAAAGGTCACACACCGGTCG | 5.2 | 5.36 | 4.48 | 0.685 | 5.47 | 3.61 | 1.82 | 1.96
CGTCGAAGGTCAAAGGTCAGTGAAGAGATGACGG | 5.17 | 8.72 | 7.78 | 3.05 | 9.99 | 4.58 | 0.832 | 2.54
TATACAGGGTCAAAGGCCAGAGGACGAATGTCGA | 3.52 | 5.92 | 5.44 | 2.95 | 7.17 | 3.5 | 0.968 | 2.9
GTACCAATGTGAATAGGTCGTTGATGAGTAGGCG | 0.0633 | 0.177 | 0.344 | -0.108 | 0.356 | -0.0211 | -0.677 | 0.254
TCTGCGAGGTCAACGATGGTCAGCTAATCTGCTA | 4.5 | 6.57 | 7.19 | 3.91 | 7.18 | 4.26 | 2.92 | 3.6
GCGCCTGGGGCATCAGCAGGTTACCATAACTTAA | 0.912 | 0.748 | 0.657 | -0.312 | 0.179 | 0.955 | -0.0466 | -0.553
GCAGACAGGCGAAACGCAGGTAACTCAGGGTGGC | -0.842 | -0.359 | -0.272 | -0.577 | -0.167 | 0.338 | -0.81 | -0.974
ATCTCTAGGTAAAGTTCAGGGAAAGATCGATAGA | 2.7 | 2.5 | 2.77 | 1.38 | 1.98 | 1.61 | 0.441 | 2.18
CCAGACACGTGAGAAGGTAACTCAGCCTCGATTA | -0.118 | 0.0186 | 0.206 | 0.268 | 0.0109 | -0.00448 | -0.0296 | 0.0283
CCTTACGGGTCACGAGGCTATAGCACGACGAGCG | 3.24 | 5.45 | 5 | 0.992 | 6.22 | 3.16 | 0.466 | 0.849
CCTGCTAGGCCAATGGTCAGCTAAAGCAGCTCGC | 0.323 | -0.216 | 0.173 | -0.154 | -0.899 | -0.489 | -0.709 | -0.962
TAGCCTAGGTCATTGGGCCCGTATAGTACGCATC | 2.73 | 3.69 | 4.06 | 1.8 | 2.68 | 3.01 | 1.43 | 0.994
TTACTAAGGTGAAGGTCGTTGATCCCTCTGTAGA | 1.96 | 1.85 | 1.21 | 0.794 | 2.31 | 3.16 | 1.98 | 1.11
TGAATGAGGTTAAAGATCAGGGGACGTGGCGTCG | 1.02 | 2.29 | 1.31 | 1.01 | 3.57 | 2.83 | 0.742 | 0.974
ATGGAAAGGTCGAGGTGAGTATAGAGAAAGGGAA | 3.16 | 4.21 | 4.21 | 0.469 | 4.53 | 3.15 | 1.47 | 0.902
TCTATTAGTTGCAGGGCAACCGACGAGTCCGTTT | 0.506 | 0.104 | 0.0745 | 1.28 | 0.296 | 0.323 | 0.293 | 1.45
CCTTACGGGTCACTCCAGGTTATAGCGTCGGAGT | 2.85 | 4.55 | 4.23 | 1.41 | 4.06 | 5.06 | 0.469 | 1.5
CCTCGGAGGACAGAAGGCCAGAGCTGTCCGCTTT | 0.275 | -0.112 | 0.0875 | -0.346 | -0.765 | 0.0492 | -0.927 | -0.212
TTACCAAAGTGAAGGTCGTTGATCCCTCTGTAGA | 0.733 | 0.112 | -0.254 | 0.0594 | 0.926 | 0.74 | -0.495 | 0.739
ATATGTAGGTTAGGTGGGGTCATTCAGACTAGGC | 3.74 | 4.1 | 3.02 | 2.19 | 5.54 | 5.05 | 3.72 | 6.4
CCGACTGGGGCATAAGGTTACGATAAGCCAGCCC | 1.67 | 1.92 | 1.18 | -0.47 | 1.45 | 1.98 | 0.985 | -0.0834
AGAATGAGATTATACGTAGATCAGGGAAGAAAGT | -0.466 | 0.0162 | 0.288 | -0.678 | -0.166 | -0.438 | -0.705 | 0.0852
TTACCAAGGTGAGCTAAGGTCGTTGATCCAACTC | 1.72 | 1.56 | 1.15 | -0.158 | 1.65 | 4.71 | 2.41 | 1.29
CGACCTAGGTCAGAACAGGACAGTGAAGGATGAT | 2.62 | 3.3 | 4.04 | 0.773 | 2.21 | 3.83 | 0.505 | 0.303

Sequence | PBM binding z-score [1] | PBM binding z-score [2] | PBM binding z-score [3] | PBM binding z-score [4] | PBM binding z-score [5] | PBM binding z-score [6] | PBM binding z-score [7] | PBM binding z-score [8]
ACTAGCAGGCCAAGTTTAGGTCACTCAAACAAAG | 2.6 | 3 | 2.44 | 0.0394 | 0.727 | 3.43 | 2.59 | 0.966
CCGACTGGGCCATCAGGTCATTGATATCAACGTT | 2.62 | 2.06 | 1.8 | 0.194 | 1.38 | 3.17 | 2.95 | 1.67
TAGCCTAGGTGATGGGCCAGTATACCACGCGAAC | -0.0783 | -0.276 | -0.196 | -1.47 | -0.236 | -0.153 | -0.23 | -0.76
TCGAGTAGGTTAGTCGGGGGATTCAGCCAACATA | 0.341 | 0.199 | 0.0266 | 0.48 | 0.178 | 1.25 | 0.267 | 0.183
TCTAGTTGGTCACGAAGGTCACACACGACGGGTA | 4.07 | 4.7 | 5.06 | 1.09 | 4.24 | 3.02 | 1.5 | 2.09
TCATATAGGTAAAGGTGAGAGTCGAACGATATGA | 1.28 | 1.29 | 1.33 | 0.713 | 1.64 | 0.888 | -0.508 | -0.128
ACTAGCAGGCCAAGTATGGGTCACTCAAACAAAG | 2.24 | 2.53 | 1.63 | -0.279 | 1.11 | 0.976 | -0.26 | 0.0355
TTACCAATGTGAGCTGAGGTCGTTGATCCAACTC | 0.861 | 0.247 | -0.299 | 0.122 | 0.752 | 3.25 | 1.54 | 2.7
CGAACTAGGTCAGAACCGGACAGTGAAGGATGAT | 1.76 | 2.4 | 3.3 | 0.258 | 1.12 | 1.72 | 0.00608 | -0.191
ATCTCTAGGTAACCAAGTTCAGCGAATGCCGAAC | 1.63 | 1.03 | 1.06 | 0.597 | 0.733 | 1.51 | 0.797 | 2.79
CCTAGTTGGTCAGGAGGTCAAACACCGGATATGA | 4.15 | 5.37 | 4.68 | 1.15 | 5.72 | 3.5 | 1.99 | 3.16
TAGCCTCGGTCATGGGCCAGTATACCACGCGAAC | 1.72 | 1.72 | 2.42 | -1.4 | 0.378 | 0.05 | -0.217 | -0.408
ACTAGCAGGCCAAGGGTCACGCAAGATTAGTCCG | 4.29 | 5.29 | 4.8 | 0.355 | 5.96 | 3.38 | 0.69 | 1.24
CACACTAGGTCACGAAAGGTCAAAGTCGAATGAC | 5.91 | 7.95 | 8.87 | 2.87 | 8.16 | 5.26 | 3.18 | 3.49
ATTTCTAGGTAAAAGTTCAGTGAATCCCGAGGAT | 2.3 | 2.15 | 2.03 | 1.21 | 1.88 | 1.64 | 0.543 | 2.1
TCATATAGGTAATCCAGGTGAAAGTCGGCATCTA | 0.511 | 0.501 | 0.455 | 1.5 | 0.995 | 2.41 | 1.35 | 0.168
CAAACTAGGACAAGGTCAAAGTCGGTTTGTGCCA | 3.66 | 4.2 | 3.68 | 2.27 | 4.36 | 3.84 | 2.86 | 3.88
TCTCGGAGGACACGAAAGGTAAGAGCTCGACATC | 0.782 | 0.65 | 1.6 | 0.729 | 0.0654 | 2 | 0.0945 | -0.863
CGTCCAAGGTCAAAGGTCAGTGTAGAGATGACGG | 5.37 | 8.64 | 8.04 | 3.99 | 10.1 | 4.77 | 2.77 | 3.86
TGTGCTAGGTCAACGATGGTCAGCTAATCTGCTA | 3.4 | 3.88 | 5.19 | 0.342 | 2.45 | 3 | 0.529 | -0.186
TTACCAAGGTGAAAGTCGTTGATCCCTCTGTAGA | 0.704 | 0.61 | 0.23 | 0.0451 | 1.2 | 2 | 0.568 | -0.192
CCTATTAGTTGACCATAAGGTCAACCGAAGCTCG | 4.8 | 4.83 | 4.07 | 1.77 | 4.39 | 4.27 | 5.15 | 3.25
CCTACTGGGCCATTCAGAGGTCATTCATCATATG | 4.11 | 4.47 | 2.94 | 0.971 | 3.37 | 3.14 | 1.51 | 3.85
CCGACTGGGGCAAGTTTACCATAACGCACAGCCA | 0.697 | 0.446 | 0.667 | 0.533 | 0.261 | -0.0579 | -0.484 | 0.132
GCAGACAGGTGAAACGCGGGTAACTCAGGGTGGC | 0.366 | 0.785 | 0.319 | -0.6 | 0.631 | 1.64 | -0.533 | -0.362
AAAGACAGGTGATGAAGGTAACTCAGGCTATCAT | 0.516 | 0.231 | 0.563 | -0.304 | 0.572 | 1.23 | 0.466 | 0.111
